Source: PubChem BioAssay (Tox21)
Active and inactive are the calls of the source. Entries that show only a call come without a potency. Calls follow the shape of the dose curve; as a rule, active = well fitted activation curve with a large enough effect in the repeat runs; inconclusive = weak or mixed curves; inactive = flat fitted curve, though single readings scatter.

molecular target: KiSS-1 receptor (Homo sapiens) (UniProt Q969F8); test: Human kisspeptin (KISS1R) small molecule agonists, calcium flux assay in KISS1R-HEK293 cells (AID 1920064); details: KISS1R-HEK293, calcium flux fluorescence, agonist; series mostly up to 76.8 µM
Excerpt: National Center for Advancing Translational Sciences [NCATS]
Division of Preclinical Innovation [DPI]
U.S. Environmental Protection Agency [EPA]
National Institutes of Environmental Health Sciences [NIEHS]
National Toxicology Program [NTP]
U.S. Food and Drug Administration [FDA]
Kisspeptin and its receptor KISS1R play key roles in mammalian reproduction due to their involvement in the onset of puberty and control of the hypothalamic-pituitary-gonadal axis such as regulates GnRH release from the hypothalamus. The kisspeptin/KISS1R system also plays a direct role in peripheral organs (including the ovary, testis, uterus, and placenta) and is implicated in reproductive diseases such as miscarriage and polycystic ovary syndrome (PCOS). Abnormal KISS1R activity is associated with abnormal puberty, infertility, endometriosis, and hormone-dependent tumors. The KISS1 receptor (KISS1R, also called GPR54), a G-protein-coupled receptor (GPCR), acts (through phospholipase C) to increase intracellular inositol trisphosphate and then release intracellular calcium stores. Cell-based KISS1R-HEK293 assay is using HEK293 cells that have been genetically engineered to express the human KISS1R, which activity can be measured by calcium signaling. A compound/drug can activate (agonist) KISS1R that can be monitored by levels of intracellular calcium.
KISS1R-HEK293 cells developed by Codex Corp contain human KISS1R gene, which was stably integrated into HEK 293 cells. The compound activation can be detected by fluorescence intensity via calcium flux assay. This cell line has been used to screen the Tox21 10K compound library to identify agonists of KISS1R.
KISS1R-Hek293 cells were dispensed at 1500 cells/4uL/well in 1536-well black wall/clear bottom plates using a multidrop dispenser. After the assay plates were incubated at a 37 C/5% CO2 incubator for 18 hours, 4 microL of Calcium Dye Solution was added to each well. The plates were incubated at 37 C for 1 hour. And then 23 nL of compounds dissolved in DMSO, positive controls, or DMSO only was transferred to the assay plate by a pin tool station. The fluorescence intensity in the plates was measured using FDSS 7000EX kinetic plate reader with a filter set of Ex/Em=480/540 for 3 min at 1 sec intervals. Each test compound was measured at 15 concentrations and in triplicates.

Chain of KiSS-1 receptor (Homo sapiens) (Q969F8 whole entry, looked up): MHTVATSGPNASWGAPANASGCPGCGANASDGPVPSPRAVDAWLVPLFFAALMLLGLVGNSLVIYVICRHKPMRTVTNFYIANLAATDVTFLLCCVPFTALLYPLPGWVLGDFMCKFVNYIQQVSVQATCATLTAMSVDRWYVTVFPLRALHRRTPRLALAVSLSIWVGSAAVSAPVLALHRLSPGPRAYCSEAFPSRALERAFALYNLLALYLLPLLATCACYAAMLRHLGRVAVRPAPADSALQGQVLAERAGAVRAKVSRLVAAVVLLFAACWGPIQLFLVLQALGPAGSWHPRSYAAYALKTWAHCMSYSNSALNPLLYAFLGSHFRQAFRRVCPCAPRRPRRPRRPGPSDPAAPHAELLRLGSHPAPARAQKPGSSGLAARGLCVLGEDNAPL

For `c1ccc(Nc2ccccc2)cc1`, which Potency is on record?
The Potency was “inactive”.

With `CCCCC1(COC(=O)CCC(=O)O)C(=O)N(c2ccccc2)N(c2ccccc2)C1=O` as the molecule, how does the Potency read?
The Potency was “inactive”.

`CC(=O)Nc1ccc(C(=O)CCl)cc1` was tested. Which Potency did it give?
The Potency was “inactive”.

Which Potency does the source give for `NS(=O)(=O)c1cc2c(cc1Cl)NC=NS2(=O)=O` here?
The Potency was “inactive”.

Which Potency does the source give for `OCCc1ccccc1` here?
Its Potency is “inactive”.

For `CCOCCO`, which Potency is on record?
Its Potency is “inactive”.

For `COCc1c(C(C)C)nc(C(C)C)c(/C=C/[C@@H](O)C[C@@H](O)CC(=O)O)c1-c1ccc(F)cc1`, which Potency is on record?
Its Potency is “inactive”.

With `C=CCCCCCCCCC(=O)O` as the molecule, how does the Potency read?
The Potency was “inactive”.

For `C=C(CC(=O)O)C(=O)O`, which Potency is on record?
The Potency was “inactive”.

With `CCCCCC(N)=O` as the molecule, how does the Potency read?
Its Potency is “inactive”.

How did the Potency turn out when `C=C1C2CCC(C2)C1(C)C` (stereo not given) was run?
Its Potency is “inactive”.

How did the Potency turn out when `CC(C)(CO)CO` was run?
The Potency was “inactive”.

For `O=C1CCCCCN1`, which Potency is on record?
Its Potency is “inactive”.

`CCCCCCCC(=O)O` was tested. Which Potency did it give?
Its Potency is “inactive”.

Which Potency does the source give for `CCOCCOCCO` here?
The Potency was “inactive”.

`O=C(O)c1cccnc1` was tested. Which Potency did it give?
The Potency was “inactive”.

How did the Potency turn out when `CCCCC(C=O)CC` (stereo not given) was run?
The Potency was “inactive”.

How did the Potency turn out when `CC(=O)[C@@]1(O)CC[C@H]2[C@@H]3C[C@H](C)C4=CC(=O)C=C[C@]4(C)[C@@]3(F)[C@@H](O)C[C@@]21C` was run?
The Potency was “inactive”.

Which Potency does the source give for `CC(C)=CCl` here?
Its Potency is “inactive”.

How did the Potency turn out when `OC[C@@H](O)[C@@H](O)[C@H](O)[C@@H](O)CO` was run?
Its Potency is “inactive”.

With `C1CNCCN1` as the molecule, how does the Potency read?
Its Potency is “inactive”.

`CCCCCCCCCCCCCC(=O)O` was tested. Which Potency did it give?
Its Potency is “inactive”.

For `CCCC(=O)O`, which Potency is on record?
The Potency was “inactive”.

`c1ccc2c(c1)c1cccc3ccc4cccc2c4c31` was tested. Which Potency did it give?
Its Potency is “inactive”.

Which Potency does the source give for `Cc1ccc2c(n1)Oc1ccc(C(C)C(=O)OCC(=O)N(C)C)cc1C2` (stereo not given) here?
The Potency was “inactive”.

For `CN(C)CCOC(=O)COc1ccc(Cl)cc1`, which Potency is on record?
The Potency was “inactive”.

`Cc1cc(CC(=O)O)n(C)c1C(=O)c1ccc(Cl)cc1` was tested. Which Potency did it give?
The Potency was “inactive”.

`Brc1ccc(Br)c(Br)c1` was tested. Which Potency did it give?
Its Potency is “inactive”.

For `O=C1c2c(O)cccc2Cc2cccc(O)c21`, which Potency is on record?
The Potency was “inactive”.

`CC(=O)Nc1ccc(C(=O)O)cc1` was tested. Which Potency did it give?
The Potency was “inactive”.

Which Potency does the source give for `COC(=O)CC(=O)OC` here?
The Potency was “inactive”.

With `CC(=O)c1nccs1` as the molecule, how does the Potency read?
The Potency was “inactive”.

`CCC(=O)O` was tested. Which Potency did it give?
The Potency was “inactive”.

For `CCCCCCCC(=O)OCC(O)CO` (stereo not given), which Potency is on record?
Its Potency is “inactive”.

How did the Potency turn out when `O=C(O)CCCCCCCCC(=O)O` was run?
The Potency was “inactive”.

Which Potency does the source give for `c1ccc2[nH]ccc2c1` here?
Its Potency is “inactive”.

Which Potency does the source give for `O=C(O)c1cn(-c2ccc(F)cc2)c2cc(N3CCNCC3)c(F)cc2c1=O` here?
Its Potency is “inactive”.

Which Potency does the source give for `CCCCCCCCCCCCCCCCO` here?
Its Potency is “inactive”.

Which Potency does the source give for `Oc1ccc2ccccc2c1N=Nc1ccccc1` here?
Its Potency is “inactive”.

With `NC(N)=NC(N)=NCCc1ccccc1` as the molecule, how does the Potency read?
The Potency was “inactive”.
